Laboratory results reported in ChEMBL document CHEMBL3988442, “University of Dundee, Small-Polar-MMV Screening Library” (2021).
For some of these results: Results with a measured potency or affinity are listed apart.

How the values were obtained:
Design in all cases: scale not given: direction of the effect not stated beside the values
[1] = target: Protein translocase subunit SecA (Escherichia coli (strain K12)) (UniProt P10408); experiment: Assay to Identify E. coli SecA ATPase Inhibitors; type: functional; conditions: 30 µM
[2] = target: T1, Ubiquitin-activating enzyme e1, putative (Leishmania donovani (strain BPK282A1)) (UniProt E9BSI1); experiment: Leishmania donovani Ubiquitin Activating Enzyme (LdE1); type: functional; conditions: 30 µM
T1 sequence (whole entry): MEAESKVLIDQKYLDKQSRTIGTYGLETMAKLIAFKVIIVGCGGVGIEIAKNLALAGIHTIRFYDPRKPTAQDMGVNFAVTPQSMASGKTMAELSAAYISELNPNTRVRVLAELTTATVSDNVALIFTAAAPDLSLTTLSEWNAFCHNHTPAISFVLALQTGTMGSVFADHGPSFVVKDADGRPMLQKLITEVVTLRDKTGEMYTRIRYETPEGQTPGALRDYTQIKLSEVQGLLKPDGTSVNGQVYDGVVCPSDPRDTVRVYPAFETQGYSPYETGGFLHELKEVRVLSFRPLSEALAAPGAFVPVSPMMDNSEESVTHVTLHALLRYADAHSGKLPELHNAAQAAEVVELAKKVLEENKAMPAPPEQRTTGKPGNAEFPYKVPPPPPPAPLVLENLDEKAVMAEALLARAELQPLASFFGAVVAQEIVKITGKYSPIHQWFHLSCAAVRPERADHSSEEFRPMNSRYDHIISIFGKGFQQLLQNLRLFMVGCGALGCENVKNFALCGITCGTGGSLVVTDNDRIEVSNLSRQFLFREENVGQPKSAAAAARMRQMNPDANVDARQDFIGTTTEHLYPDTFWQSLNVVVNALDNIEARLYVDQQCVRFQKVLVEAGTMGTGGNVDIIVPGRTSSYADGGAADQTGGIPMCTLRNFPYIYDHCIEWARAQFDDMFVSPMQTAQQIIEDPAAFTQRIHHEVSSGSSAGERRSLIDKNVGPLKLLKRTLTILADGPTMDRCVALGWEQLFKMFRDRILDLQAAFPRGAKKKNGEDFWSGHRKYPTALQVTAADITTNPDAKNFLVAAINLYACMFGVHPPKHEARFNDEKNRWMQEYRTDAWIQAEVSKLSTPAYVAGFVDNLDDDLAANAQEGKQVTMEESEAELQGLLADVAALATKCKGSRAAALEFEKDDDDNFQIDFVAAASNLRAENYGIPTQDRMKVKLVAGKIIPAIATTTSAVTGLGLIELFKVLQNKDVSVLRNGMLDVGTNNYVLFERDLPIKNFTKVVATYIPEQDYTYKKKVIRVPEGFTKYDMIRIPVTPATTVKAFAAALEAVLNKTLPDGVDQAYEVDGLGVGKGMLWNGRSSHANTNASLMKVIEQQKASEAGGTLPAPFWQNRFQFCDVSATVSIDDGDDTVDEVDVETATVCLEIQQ

[3] = target: AMP-activated protein kinase, AMPK (Homo sapiens) (UniProt P54646+O43741+P54619+Q9UGJ0+Q9Y478+Q13131+Q9UGI9); experiment: AMP-dependent Kinase enzyme assay. An in vitro enzyme assay that detects ADP turnover that is directly proportional to AMPK activity. This uses naive AMPK that is activated during the assay with MK-8722; type: functional; conditions: 30 µM
[4] = target: Sialic acid-binding Ig-like lectin 9 (Homo sapiens) (UniProt Q9Y336); experiment: Hs-Siglec9 ALPHAscreen SOP 20170721; conditions: 10 µM
Trypanosoma cruzi = experiment: Trypanosoma cruzi phosphomannomutase and mannose-1-phosphate guanylyltransferase assay; type: functional; conditions: 10 µM
[5] = target: T2, Arginase-2, mitochondrial (Homo sapiens) (UniProt P78540); experiment: in vitro enzyme assay to detect the production of urea directly proportional to the activity of Arginase II; type: functional; conditions: 33.3 µM; further: in the data most compounds retested in dose-response had high values
T2 sequence (whole entry): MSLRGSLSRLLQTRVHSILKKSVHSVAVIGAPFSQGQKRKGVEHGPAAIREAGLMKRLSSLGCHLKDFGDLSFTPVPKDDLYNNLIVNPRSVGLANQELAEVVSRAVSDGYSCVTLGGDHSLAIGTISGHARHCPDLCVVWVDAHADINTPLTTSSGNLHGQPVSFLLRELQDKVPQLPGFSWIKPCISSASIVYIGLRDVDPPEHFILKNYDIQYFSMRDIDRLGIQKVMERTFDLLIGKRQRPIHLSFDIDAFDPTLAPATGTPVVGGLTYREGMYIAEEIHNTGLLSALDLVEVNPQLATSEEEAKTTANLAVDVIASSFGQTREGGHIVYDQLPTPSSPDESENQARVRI

[6] = target: T3, Proteasome subunit beta (Trypanosoma cruzi) (UniProt O96673); experiment: Trypanosoma cruzi proteasome chymotrypsin-like activity (TcProtChymo) assay.; further: in the data most compounds retested in dose-response had high values; type: functional; conditions: 9.37 µM
T3 sequence (whole entry): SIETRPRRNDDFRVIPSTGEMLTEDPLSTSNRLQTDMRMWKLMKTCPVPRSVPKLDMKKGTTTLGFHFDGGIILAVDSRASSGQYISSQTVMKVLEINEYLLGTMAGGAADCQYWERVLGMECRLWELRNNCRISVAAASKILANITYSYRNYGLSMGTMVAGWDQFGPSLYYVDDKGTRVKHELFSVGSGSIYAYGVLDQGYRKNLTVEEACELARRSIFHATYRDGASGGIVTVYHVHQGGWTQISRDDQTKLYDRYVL

Homo sapiens = species: Homo sapiens; experiment: To identify inhibition of the IFN signalling (Jak-Stat) pathway via expression of an eGFP reporter gene under the control of an IFN-stimulated response element (ISRE) containing MxA promoter.; type: functional; conditions: 30 µM
[7] = target: T4, Tyrosyl-tRNA synthetase, putative (Trypanosoma cruzi (strain CL Brener)) (UniProt Q4DSP6); experiment: Trypanosoma cruzi tyrosyl tRNA synthetase (TcYRS) _High Tyrosine SOP; type: functional; conditions: 30 µM; further: in the data most compounds retested in dose-response had high values
T4 sequence (whole entry): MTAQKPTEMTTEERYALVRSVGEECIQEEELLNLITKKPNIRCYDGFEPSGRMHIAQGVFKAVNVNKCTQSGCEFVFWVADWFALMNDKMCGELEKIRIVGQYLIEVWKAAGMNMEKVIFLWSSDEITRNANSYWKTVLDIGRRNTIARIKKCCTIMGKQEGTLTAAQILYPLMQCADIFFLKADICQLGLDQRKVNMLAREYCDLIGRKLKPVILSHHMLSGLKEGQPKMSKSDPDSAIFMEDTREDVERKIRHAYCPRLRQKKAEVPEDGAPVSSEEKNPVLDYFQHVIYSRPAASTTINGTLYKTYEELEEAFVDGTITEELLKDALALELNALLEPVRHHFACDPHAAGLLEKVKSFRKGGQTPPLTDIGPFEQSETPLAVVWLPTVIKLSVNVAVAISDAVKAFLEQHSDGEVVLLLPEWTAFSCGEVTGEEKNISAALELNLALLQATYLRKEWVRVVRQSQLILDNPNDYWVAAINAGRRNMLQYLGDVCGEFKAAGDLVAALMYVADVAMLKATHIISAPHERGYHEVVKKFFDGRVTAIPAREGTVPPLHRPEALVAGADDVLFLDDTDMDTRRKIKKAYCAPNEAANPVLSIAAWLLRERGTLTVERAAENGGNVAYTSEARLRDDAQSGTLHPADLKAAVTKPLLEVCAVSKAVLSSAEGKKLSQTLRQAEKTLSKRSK

[8] = target: T4, Tyrosyl-tRNA synthetase, putative (Trypanosoma cruzi (strain CL Brener)); experiment: Trypanosoma cruzi tyrosyl tRNA synthetase (TcYRS) SOP; type: functional; conditions: 30 µM
[9] = target: Chromo domain-containing protein 1 (Saccharomyces cerevisiae (strain ATCC 204508 / S288c) (Baker's yeast)) (UniProt P32657); experiment: ScCHD-1 Enzyme Inhibition Assay; type: functional; conditions: 30 µM; further: in the data most compounds retested in dose-response had high values
Chain of Chromo domain-containing protein 1 (Saccharomyces cerevisiae (strain ATCC 204508 / S288c) (Baker's yeast)) (P32657 whole entry, the tested form may be a part): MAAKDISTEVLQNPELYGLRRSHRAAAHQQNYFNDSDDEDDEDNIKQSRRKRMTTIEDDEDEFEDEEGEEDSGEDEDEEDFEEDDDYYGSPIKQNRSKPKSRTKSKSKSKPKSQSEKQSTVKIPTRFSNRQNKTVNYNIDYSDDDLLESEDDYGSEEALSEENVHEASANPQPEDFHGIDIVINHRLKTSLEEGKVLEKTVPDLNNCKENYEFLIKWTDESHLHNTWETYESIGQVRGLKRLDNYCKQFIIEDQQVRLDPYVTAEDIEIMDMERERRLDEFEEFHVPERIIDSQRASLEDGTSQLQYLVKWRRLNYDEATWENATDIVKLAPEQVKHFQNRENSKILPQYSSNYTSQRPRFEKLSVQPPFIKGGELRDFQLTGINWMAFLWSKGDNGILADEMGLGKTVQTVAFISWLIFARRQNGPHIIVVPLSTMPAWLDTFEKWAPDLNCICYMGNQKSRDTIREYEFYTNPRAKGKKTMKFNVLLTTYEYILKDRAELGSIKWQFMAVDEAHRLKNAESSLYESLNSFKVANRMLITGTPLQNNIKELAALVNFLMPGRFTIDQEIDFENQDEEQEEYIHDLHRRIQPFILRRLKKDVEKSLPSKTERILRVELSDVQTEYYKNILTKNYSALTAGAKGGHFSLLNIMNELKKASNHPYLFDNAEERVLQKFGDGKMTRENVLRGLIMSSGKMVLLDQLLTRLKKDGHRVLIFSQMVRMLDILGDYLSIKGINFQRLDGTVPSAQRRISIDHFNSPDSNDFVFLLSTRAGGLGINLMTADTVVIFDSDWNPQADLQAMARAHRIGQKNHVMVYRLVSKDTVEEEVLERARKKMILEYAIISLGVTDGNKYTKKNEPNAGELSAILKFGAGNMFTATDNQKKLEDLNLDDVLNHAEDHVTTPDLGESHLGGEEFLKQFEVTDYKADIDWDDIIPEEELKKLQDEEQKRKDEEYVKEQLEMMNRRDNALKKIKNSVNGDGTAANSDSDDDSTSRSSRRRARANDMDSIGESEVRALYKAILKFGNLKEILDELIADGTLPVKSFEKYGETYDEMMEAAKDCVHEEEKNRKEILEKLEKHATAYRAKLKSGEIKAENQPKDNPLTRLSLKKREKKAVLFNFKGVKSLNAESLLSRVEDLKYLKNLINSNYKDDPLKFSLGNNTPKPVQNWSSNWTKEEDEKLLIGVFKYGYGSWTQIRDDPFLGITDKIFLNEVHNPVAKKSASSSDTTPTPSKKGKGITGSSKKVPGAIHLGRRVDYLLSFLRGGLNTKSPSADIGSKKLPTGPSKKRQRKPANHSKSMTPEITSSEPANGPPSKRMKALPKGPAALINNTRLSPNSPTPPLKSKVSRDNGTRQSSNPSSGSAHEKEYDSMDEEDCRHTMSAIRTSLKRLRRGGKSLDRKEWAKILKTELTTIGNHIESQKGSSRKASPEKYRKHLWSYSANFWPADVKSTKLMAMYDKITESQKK

Chain of Protein translocase subunit SecA (Escherichia coli (strain K12)) (P10408 whole entry): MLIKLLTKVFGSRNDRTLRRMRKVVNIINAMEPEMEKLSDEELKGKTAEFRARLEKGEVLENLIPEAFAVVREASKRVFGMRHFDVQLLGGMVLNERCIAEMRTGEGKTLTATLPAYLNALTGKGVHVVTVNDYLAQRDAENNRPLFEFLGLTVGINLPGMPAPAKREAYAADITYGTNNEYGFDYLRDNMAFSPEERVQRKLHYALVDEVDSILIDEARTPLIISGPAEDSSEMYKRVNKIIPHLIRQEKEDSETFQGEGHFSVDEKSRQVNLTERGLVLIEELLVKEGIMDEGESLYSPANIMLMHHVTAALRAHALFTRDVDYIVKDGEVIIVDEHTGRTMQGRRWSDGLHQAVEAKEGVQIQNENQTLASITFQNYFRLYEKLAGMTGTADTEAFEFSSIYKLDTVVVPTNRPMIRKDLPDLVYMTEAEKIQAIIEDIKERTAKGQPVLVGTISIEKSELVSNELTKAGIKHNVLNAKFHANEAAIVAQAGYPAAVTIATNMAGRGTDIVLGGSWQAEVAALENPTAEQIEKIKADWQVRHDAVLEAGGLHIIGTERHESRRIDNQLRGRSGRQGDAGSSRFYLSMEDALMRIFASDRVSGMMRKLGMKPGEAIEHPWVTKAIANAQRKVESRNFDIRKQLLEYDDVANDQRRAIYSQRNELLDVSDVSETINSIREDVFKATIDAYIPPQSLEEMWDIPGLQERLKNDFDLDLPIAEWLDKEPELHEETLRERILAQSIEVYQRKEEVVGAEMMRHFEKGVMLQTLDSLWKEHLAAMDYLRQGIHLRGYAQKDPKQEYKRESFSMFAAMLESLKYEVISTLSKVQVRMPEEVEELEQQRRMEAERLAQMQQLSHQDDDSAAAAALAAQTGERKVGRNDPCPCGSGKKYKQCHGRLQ
Chain of Sialic acid-binding Ig-like lectin 9 (Homo sapiens) (Q9Y336 whole entry): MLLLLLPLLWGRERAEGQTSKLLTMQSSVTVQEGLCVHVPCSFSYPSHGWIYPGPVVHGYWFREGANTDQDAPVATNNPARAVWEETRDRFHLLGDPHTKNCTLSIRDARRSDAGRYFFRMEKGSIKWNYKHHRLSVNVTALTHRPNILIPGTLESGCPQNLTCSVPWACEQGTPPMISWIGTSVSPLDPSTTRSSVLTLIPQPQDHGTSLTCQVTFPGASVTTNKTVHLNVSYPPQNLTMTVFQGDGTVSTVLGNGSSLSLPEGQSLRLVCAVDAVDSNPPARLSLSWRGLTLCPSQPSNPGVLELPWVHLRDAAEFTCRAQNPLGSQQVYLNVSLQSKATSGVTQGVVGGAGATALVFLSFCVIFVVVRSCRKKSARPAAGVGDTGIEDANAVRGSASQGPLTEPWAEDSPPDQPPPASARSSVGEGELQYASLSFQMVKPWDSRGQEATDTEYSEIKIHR

| Compound | Percent Effect [1] | Percent Effect [2] | Percent Effect [3] | Percent Effect [4] | Percent Effect (Trypanosoma cruzi) | Percent Effect [5] | Percent Effect [6] | Percent Effect (Homo sapiens) | Percent Effect [7] | Percent Effect [8] | Percent Effect [9] |
| --- | --- | --- | --- | --- | --- | --- | --- | --- | --- | --- | --- |
| O=C(CCN1CCCC1=O)NCc1cccnc1Oc1ccccc1 | -6.95% | -8.22% | 0.461% | 2.58% | 0.595% | -1.2% | 4.88% | -2.67% | 1.04% | 6.17% | -1.4% |
| CC(C)c1nc(C2CCCN2C(=O)c2ccc(N(C)C)nn2)no1 (configuration not stated) | -0.476% | 16.2% | -4.5% | -2.95% | 0.0929% | -4.25% | 6.1% | 24.1% | 3.96% | 15.8% | -5.4% |
| c1cc2nc(C3CCN(CC4CC4)CC3)nn2cc1N1CCCC1 | -0.605% | 11% | -111% | 9.79% | 0.595% | 0.399% | 11.4% | 7.29% | 13.5% | -1.24% | -6.62% |
| COc1cccc(CN2CCCC2c2c(C)nn(C)c2C)c1 (configuration not stated) | -1.8% | -2.53% | -4.49% | 11.6% | 0.661% | 0.38% | -1.72% | -9.36% | 5.42% | -1.27% | -3.67% |
| CC(=O)c1cc(CC(=O)NCc2ccc(CN(C)C)cc2)cs1 | -2.94% | 8.11% | -1.37% | 9.94% | 6.37% | 0.476% | -1.21% | 1.37% | 2.65% | 4.88% | -2.09% |
| Cn1cnc(S(=O)(=O)NCCN2CCCCCC2=O)c1Cl | -8.78% | 5.41% | -41.8% | 6.15% | -3.87% | -0.802% | 0.721% | 17.8% | -0.493% | -6.17% | -8.21% |
| CSC(C)(C)CNC(=O)NCCC1CCN(C)CC1 | -2.34% | 2.67% | -5.7% | -5.29% | 0.487% | -1.56% | 2.96% | 11.5% | 1.64% | 6.17% | 1.16% |
| CCOc1ccccc1C(CC(=O)Nc1ccccc1F)NC(C)=O (configuration not stated) | -4.23% | 10.5% | 0.587% | 13.4% | 2.82% | -1.92% | -4.18% | -32.5% | 3.43% | 9.76% | -4.56% |
| O=C(NC1CC1)[C@@H]1CCO[C@@H]2CCN(C3CCOCC3)C[C@@H]21 | 1.01% | 2.6% | -0.255% | 5.79% | 6.98% | -13.8% | 3.49% | -21.6% | 1.07% | 1.24% | -7.95% |
| C[C@@H]1C[C@@H]2CCN(C(=O)c3cnccn3)C[C@H]2O1 | -2.4% | -2.7% | 5.23% | -2.15% | -1.95% | 0.417% | -0.592% | 3.34% | 1.98% | -3.66% | -0.0529% |
| Cn1cc(Br)c(=O)c(NS(=O)(=O)c2ccc(F)cc2)c1 | -0.436% | 2.7% | -1.93% | 10.6% | 5.41% | -0.476% | 10.5% | 2.64% | 2.65% | 12.2% | -2.91% |
| COC(=O)N1CCCC(C(=O)NCc2cc3cccc(OC)c3o2)C1 (configuration not stated) | -4.05% | 7.59% | 3.35% | 19.5% | -2.36% | 2.28% | -2.54% | -18.3% | 3.45% | 8.86% | -3.44% |
| Cc1noc(C)c1C(=O)NCC(O)c1ccc(F)cc1F (configuration not stated) | -3.08% | 0% | -4.32% | -2.42% | -3.06% | 1.66% | 3.05% | 10.6% | -3.96% | -6.1% | 10.4% |
| COCC(=O)N1CC[C@@H]2O[C@H](COCc3ccncc3)CC[C@@H]21 | -3.69% | 18.9% | 10.4% | -8.21% | -4.2% | 9.24% | 16.6% | -0.209% | 1.08% | 17.9% | -0.872% |
| CCn1cnnc1CNC(=O)c1cc(Cl)ccc1O | -2.03% | 8.86% | 6.87% | -0.716% | -5.44% | -7.1% | 17% | 11.3% | 5.21% | -15.2% | -14% |
| COc1ccc(CN2CC[C@H](NC(C)=O)[C@@H](O)CC2)c(OC)c1 | -4.21% | 4.05% | 9.24% | 3.43% | 2.77% | -2.55% | 13.6% | 13% | -1.07% | 1.3% | -12.5% |
| O=S(=O)(C1CC1)N1CCO[C@H]2[C@H](OCCN3CCCC3)CC[C@@H]21 | 0.18% | 18.7% | -5.59% | -6.26% | 5.6% | -62.2% | 9.74% | 17.6% | 5.21% | 20% | -11.8% |
